This is an account of results in PubChem BioAssay (EPA / NIEHS).

The source made the active and inactive calls. The calls were made as follows: active = hit-call score of the fitted dose curve at least 0.9, where 1 is the maximum; inactive = score below 0.9.

Read-out in the assay: Interferon-gamma inducible Protein 10 (IP10), CXCL10 (gene 3627)
The assay can be described thus: BSK_BE3C_IP10: BioMAP Diversity Plus: BE3C Assay for Interferon-gamma inducible Protein 10 (IP10) Biomarker Activity (AID 2283034). The note with it: primary human bronchial epithelial cells; actives raise or lower the signal. The essentials: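 IP-10 quantified by ELISA serves as the endpoint. Cells: primary human bronchial epithelium, read 24 h after compound addition. Activity is derived by bidirectional fitting with DMSO as negative control.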
Take `O=C(O)C1(c2ccc3c(c2)OC[C@H](Cc2ccc(-c4ccccc4)cc2)[C@H]3O)CCCC1`: the AC50 (as a rule, the concentration at which the activity in the assay is half-maximal) is 5.91 µM (active).

Turning to `N#Cc1cccnc1`, the outcome was inactive. Same read-out and setting: with `Cc1cc(Cl)ccc1OC(C)C(=O)O` (centres undefined) the entry was “inactive”; with `O=C(CCl)NCO`, “inactive”; with `Nc1c(Oc2ccccc2)cc(O)c2c1C(=O)c1ccccc1C2=O`, “inactive”. `Oc1cc(Cl)c(Cl)cc1Cl`: the AC50 was 32.2 µM (active). Consider `C[C@]12CC[C@@H](O)C[C@@H]1CC[C@@H]1[C@@H]2CC[C@]2(C)C(=O)CC[C@@H]12`, for which the result was inactive. The same measure, in the same setting: with `CCC(C)(C#N)N=NC(C)(C#N)CC` (centres undefined) the entry was “inactive”. Take `NC(=O)CCl`: the result was inactive. In the case of `CCCCN(CCCC)C(=S)[S-].CCCCN(CCCC)C(=S)[S-].[Ni+2]`, the result was inactive. Same read-out and setting: the same measure for `CCCCOC(=O)COC(=O)c1ccccc1C(=O)OCCCC`: “inactive”. Consider `CCCCCCCCCCCCc1cccc(S(=O)(=O)O)c1`, for which the AC50 is 13 µM (active). With `O=C(N[C@H]1CN2CCC1CC2)c1ccc2c(c1)OCCO2`, the result was inactive. On the same count and under the same terms, the same measure for `Clc1cccc(Cl)c1Cl`: “inactive”. The same measure, in the same setting: the same measure for `Cc1cccc(OP(=O)(Oc2cccc(C)c2)Oc2cccc(C)c2)c1`: “inactive”; for `c1ccc2sc(SNC3CCCCC3)nc2c1`: “inactive”. Same read-out and setting: with `OCCCCO` the entry was “inactive”; with `CC(C)O.CC(C)O.OCCN(CCO)CCO.OCCN(CCO)CCO.[Ti]`, “inactive”. On to `Oc1c(Br)cc(Br)cc1Br`, for which the AC50 was 20 µM (active). As to `Clc1cccc(Cl)c1`, the result was inactive. `CC(C)N(C(=O)CCl)c1ccccc1`: the AC50 is 33.5 µM (active). For the compound `Nc1ccc(N)cc1`, the outcome was inactive. The same measure, in the same setting: the same measure for `Oc1cccc(-c2ccccc2)c1`: “inactive”; for `COCC(=O)N(c1c(C)cccc1C)[C@H](C)C(=O)OC`: “inactive”.
